According to ChEMBL document CHEMBL1961873, “Compounds: GSK PKIS; Assays: Nanosyn kinase panel” (2012):

Legend:
[1] = target: Calcium/calmodulin-dependent protein kinase type II subunit alpha (Homo sapiens) (UniProt Q9UQM7); details: at 1 µM;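 note: reported value is a mean percent inhibition of CAMK2A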
[2] = target: Calcium/calmodulin-dependent protein kinase type II subunit delta (Homo sapiens) (UniProt Q13557); details: at 0.1 µM
[3] = target: Calcium/calmodulin-dependent protein kinase type II subunit delta (Homo sapiens) (UniProt Q13557); details: at 1 µM
[4] = target: T1, Calcium/calmodulin-dependent protein kinase type IV (Homo sapiens) (UniProt Q16566); details: at 0.1 µM
T1 sequence (whole entry): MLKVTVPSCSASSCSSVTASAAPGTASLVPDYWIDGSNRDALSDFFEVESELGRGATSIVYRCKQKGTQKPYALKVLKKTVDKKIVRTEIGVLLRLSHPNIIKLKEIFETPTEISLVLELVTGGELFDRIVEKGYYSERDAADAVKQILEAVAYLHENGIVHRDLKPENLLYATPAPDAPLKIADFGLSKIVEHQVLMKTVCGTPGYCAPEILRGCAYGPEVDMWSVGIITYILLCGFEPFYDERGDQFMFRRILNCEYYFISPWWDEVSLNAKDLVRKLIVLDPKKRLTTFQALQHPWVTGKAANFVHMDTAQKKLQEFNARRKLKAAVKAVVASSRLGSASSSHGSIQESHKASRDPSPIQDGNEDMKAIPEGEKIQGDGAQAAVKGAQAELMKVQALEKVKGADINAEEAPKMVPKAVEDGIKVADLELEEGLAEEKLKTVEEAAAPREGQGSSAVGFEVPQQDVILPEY

[5] = target: T1, Calcium/calmodulin-dependent protein kinase type IV (Homo sapiens); details: at 1 µM
[6] = target: T2, Serine/threonine-protein kinase Chk1 (Homo sapiens) (UniProt O14757); details: at 0.1 µM
T2 sequence (whole entry): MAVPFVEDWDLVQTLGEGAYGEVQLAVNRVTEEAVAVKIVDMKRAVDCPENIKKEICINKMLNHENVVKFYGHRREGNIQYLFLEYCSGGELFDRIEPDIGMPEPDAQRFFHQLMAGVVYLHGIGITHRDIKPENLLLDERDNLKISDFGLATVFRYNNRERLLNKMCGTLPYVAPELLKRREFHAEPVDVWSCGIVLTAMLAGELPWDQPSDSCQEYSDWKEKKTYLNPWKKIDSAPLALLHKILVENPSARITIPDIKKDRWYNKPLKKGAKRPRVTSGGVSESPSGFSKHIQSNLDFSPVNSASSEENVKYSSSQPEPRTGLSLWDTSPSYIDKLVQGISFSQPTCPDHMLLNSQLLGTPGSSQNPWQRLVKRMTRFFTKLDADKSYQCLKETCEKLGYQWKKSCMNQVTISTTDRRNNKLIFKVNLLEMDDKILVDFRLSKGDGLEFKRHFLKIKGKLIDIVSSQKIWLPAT

[7] = target: T2, Serine/threonine-protein kinase Chk1 (Homo sapiens); details: at 1 µM
[8] = target: Serine/threonine-protein kinase Chk2 (Homo sapiens) (UniProt O96017); details: at 0.1 µM
Serine/threonine-protein kinase Chk2 (Homo sapiens), sequence (O96017 whole entry): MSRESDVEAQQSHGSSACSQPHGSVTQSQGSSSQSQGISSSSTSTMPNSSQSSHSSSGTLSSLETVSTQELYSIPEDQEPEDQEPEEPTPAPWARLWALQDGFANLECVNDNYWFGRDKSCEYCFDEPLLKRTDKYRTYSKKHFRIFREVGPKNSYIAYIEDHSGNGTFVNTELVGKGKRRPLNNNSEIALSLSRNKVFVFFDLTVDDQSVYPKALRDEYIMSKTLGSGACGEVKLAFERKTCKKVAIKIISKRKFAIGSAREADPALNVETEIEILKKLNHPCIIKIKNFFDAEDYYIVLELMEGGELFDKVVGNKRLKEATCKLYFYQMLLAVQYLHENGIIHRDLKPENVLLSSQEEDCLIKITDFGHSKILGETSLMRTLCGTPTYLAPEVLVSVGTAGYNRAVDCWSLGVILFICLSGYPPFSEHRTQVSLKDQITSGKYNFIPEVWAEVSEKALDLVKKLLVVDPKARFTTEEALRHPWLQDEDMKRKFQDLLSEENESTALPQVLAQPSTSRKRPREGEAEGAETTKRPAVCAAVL

[9] = target: Serine/threonine-protein kinase Chk2 (Homo sapiens) (UniProt O96017); details: at 1 µM
[10] = target: Death-associated protein kinase 1 (Homo sapiens) (UniProt P53355); details: at 0.1 µM
Death-associated protein kinase 1 (Homo sapiens), sequence (P53355 whole entry, looked up): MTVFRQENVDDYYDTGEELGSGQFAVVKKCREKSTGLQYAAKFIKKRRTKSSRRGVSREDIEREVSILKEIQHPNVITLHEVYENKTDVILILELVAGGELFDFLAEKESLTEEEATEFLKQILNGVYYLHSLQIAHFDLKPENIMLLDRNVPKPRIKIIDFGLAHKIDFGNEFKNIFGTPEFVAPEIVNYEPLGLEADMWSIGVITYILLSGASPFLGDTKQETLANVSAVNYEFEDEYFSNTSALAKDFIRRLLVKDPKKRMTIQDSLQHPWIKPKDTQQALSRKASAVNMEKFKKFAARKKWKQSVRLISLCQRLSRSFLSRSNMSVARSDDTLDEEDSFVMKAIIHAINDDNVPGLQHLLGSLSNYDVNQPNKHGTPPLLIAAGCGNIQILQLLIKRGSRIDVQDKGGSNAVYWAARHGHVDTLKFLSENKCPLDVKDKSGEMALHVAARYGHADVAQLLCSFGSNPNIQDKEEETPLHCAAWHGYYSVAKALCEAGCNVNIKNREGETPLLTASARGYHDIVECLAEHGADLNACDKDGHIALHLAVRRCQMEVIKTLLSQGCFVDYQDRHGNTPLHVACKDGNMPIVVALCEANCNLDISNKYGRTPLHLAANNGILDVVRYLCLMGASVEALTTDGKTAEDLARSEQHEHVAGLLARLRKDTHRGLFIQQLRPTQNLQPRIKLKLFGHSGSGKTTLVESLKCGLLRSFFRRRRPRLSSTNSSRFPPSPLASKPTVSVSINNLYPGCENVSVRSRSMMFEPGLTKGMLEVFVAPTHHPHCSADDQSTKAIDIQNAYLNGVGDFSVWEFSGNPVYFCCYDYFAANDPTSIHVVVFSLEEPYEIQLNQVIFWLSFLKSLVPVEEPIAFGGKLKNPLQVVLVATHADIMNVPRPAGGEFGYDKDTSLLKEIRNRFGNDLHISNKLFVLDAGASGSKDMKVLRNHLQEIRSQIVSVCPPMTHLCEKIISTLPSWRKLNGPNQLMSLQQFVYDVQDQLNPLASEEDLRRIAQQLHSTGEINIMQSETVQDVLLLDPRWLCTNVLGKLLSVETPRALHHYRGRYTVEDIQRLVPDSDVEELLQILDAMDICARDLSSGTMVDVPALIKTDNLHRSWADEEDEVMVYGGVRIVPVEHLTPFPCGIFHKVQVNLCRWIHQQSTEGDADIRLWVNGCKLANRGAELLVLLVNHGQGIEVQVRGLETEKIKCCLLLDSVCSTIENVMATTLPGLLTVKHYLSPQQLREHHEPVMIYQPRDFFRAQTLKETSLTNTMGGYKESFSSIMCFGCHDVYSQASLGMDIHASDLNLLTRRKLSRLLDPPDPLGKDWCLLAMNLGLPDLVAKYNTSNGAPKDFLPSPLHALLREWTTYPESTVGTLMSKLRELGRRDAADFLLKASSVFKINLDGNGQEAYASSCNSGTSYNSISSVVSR

[11] = target: Death-associated protein kinase 1 (Homo sapiens) (UniProt P53355); details: at 1 µM
[12] = target: T3, Serine/threonine-protein kinase DCLK2 (Homo sapiens) (UniProt Q8N568); details: at 0.1 µM
T3 sequence (whole entry): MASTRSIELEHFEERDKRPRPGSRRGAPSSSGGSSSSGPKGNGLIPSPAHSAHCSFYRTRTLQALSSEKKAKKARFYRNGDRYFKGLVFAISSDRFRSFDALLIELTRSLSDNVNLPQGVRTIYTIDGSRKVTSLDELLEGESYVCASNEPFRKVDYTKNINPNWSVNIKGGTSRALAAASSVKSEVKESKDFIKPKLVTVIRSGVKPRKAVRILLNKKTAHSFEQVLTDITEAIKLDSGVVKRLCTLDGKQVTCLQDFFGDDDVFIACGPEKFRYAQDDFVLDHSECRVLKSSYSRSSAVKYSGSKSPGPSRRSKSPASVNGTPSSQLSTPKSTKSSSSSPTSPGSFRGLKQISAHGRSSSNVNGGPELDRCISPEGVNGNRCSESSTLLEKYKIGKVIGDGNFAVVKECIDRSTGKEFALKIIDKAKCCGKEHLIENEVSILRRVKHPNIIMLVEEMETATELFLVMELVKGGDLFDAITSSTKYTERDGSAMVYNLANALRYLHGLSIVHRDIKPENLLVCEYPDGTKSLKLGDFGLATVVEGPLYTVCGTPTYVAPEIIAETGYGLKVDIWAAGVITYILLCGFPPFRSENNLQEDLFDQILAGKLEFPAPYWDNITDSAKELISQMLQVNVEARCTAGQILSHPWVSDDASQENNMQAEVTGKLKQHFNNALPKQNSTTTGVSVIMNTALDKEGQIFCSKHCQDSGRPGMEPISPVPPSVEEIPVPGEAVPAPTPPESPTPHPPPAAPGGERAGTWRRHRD

[13] = target: T3, Serine/threonine-protein kinase DCLK2 (Homo sapiens); details: at 1 µM
[14] = target: MAP kinase-activated protein kinase 2 (Homo sapiens) (UniProt P49137); details: at 0.1 µM
MAP kinase-activated protein kinase 2 (Homo sapiens), sequence (P49137 whole entry, looked up): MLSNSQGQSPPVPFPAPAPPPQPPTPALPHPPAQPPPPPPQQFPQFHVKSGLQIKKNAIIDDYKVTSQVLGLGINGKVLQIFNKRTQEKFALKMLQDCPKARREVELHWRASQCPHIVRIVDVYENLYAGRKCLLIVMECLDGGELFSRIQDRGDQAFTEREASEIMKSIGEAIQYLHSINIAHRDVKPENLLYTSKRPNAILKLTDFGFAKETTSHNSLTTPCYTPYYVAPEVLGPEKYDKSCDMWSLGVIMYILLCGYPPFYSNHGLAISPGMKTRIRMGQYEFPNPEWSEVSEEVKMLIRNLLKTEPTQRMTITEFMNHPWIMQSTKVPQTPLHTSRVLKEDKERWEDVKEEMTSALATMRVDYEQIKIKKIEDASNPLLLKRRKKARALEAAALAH

[15] = target: MAP kinase-activated protein kinase 2 (Homo sapiens) (UniProt P49137); details: at 1 µM
[16] = target: MAP kinase-activated protein kinase 3 (Homo sapiens) (UniProt Q16644); details: at 0.1 µM
MAP kinase-activated protein kinase 3 (Homo sapiens), sequence (Q16644 whole entry, looked up): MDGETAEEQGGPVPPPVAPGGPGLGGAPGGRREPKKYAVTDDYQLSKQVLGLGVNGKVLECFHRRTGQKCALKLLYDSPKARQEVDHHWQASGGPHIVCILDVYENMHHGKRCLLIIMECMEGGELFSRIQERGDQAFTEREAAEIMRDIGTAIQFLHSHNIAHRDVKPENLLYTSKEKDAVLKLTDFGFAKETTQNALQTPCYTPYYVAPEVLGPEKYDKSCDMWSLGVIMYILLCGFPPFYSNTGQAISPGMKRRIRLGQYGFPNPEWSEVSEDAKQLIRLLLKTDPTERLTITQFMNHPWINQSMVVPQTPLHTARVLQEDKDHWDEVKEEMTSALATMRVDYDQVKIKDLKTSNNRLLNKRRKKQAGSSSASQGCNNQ

[17] = target: MAP kinase-activated protein kinase 3 (Homo sapiens) (UniProt Q16644); details: at 1 µM
[18] = target: Serine/threonine-protein kinase MARK1 (Homo sapiens) (UniProt Q9P0L2); details: at 0.1 µM
Serine/threonine-protein kinase MARK1 (Homo sapiens), sequence (Q9P0L2 whole entry, looked up): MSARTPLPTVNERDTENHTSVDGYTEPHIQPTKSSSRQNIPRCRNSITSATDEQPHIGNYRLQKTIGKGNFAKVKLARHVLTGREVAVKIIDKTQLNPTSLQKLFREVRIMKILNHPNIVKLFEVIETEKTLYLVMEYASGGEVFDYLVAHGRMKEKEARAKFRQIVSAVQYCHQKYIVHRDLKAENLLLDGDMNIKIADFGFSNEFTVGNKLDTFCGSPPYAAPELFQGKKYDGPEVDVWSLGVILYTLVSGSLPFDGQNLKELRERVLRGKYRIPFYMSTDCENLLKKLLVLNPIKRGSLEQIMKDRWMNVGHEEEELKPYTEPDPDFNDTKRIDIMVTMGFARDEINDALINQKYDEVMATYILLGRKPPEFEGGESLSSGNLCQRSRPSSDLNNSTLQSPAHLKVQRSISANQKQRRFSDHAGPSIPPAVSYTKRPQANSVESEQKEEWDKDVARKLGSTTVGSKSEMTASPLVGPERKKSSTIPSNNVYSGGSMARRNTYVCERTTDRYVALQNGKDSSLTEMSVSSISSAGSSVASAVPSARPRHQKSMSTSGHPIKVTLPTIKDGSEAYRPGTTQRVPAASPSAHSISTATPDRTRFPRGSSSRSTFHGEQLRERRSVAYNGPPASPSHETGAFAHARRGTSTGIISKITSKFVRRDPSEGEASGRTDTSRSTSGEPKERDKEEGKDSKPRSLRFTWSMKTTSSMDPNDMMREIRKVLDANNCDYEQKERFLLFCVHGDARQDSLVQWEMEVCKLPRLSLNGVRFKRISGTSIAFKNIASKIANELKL

[19] = target: Serine/threonine-protein kinase MARK1 (Homo sapiens) (UniProt Q9P0L2); details: at 1 µM
[20] = target: MAP/microtubule affinity-regulating kinase 3 (Homo sapiens) (UniProt P27448); details: at 0.1 µM;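 note: mean percent inhibition of MARK3 kinase activity, measured within the GSK PKIS screening panel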
MAP/microtubule affinity-regulating kinase 3 (Homo sapiens), sequence (P27448 whole entry, looked up): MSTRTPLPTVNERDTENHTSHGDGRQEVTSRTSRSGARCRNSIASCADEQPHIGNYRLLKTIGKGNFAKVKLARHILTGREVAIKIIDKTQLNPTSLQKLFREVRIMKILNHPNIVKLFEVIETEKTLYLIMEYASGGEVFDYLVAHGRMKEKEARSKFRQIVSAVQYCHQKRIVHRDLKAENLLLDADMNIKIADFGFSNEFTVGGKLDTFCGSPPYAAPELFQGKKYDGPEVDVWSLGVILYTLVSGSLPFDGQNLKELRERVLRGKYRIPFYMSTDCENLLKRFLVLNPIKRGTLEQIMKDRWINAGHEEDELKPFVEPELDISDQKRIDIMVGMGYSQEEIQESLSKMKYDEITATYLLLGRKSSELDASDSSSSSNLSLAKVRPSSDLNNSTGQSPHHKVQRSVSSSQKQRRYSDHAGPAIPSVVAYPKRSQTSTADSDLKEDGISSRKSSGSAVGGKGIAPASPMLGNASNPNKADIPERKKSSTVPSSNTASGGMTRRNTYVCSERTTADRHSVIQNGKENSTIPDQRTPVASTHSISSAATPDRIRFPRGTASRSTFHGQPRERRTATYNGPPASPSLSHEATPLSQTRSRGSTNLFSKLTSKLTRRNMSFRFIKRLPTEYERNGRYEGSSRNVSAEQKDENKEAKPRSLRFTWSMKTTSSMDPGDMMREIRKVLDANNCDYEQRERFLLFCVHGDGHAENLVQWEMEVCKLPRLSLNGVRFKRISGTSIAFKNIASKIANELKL

Calcium/calmodulin-dependent protein kinase type II subunit alpha (Homo sapiens), sequence (Q9UQM7 whole entry): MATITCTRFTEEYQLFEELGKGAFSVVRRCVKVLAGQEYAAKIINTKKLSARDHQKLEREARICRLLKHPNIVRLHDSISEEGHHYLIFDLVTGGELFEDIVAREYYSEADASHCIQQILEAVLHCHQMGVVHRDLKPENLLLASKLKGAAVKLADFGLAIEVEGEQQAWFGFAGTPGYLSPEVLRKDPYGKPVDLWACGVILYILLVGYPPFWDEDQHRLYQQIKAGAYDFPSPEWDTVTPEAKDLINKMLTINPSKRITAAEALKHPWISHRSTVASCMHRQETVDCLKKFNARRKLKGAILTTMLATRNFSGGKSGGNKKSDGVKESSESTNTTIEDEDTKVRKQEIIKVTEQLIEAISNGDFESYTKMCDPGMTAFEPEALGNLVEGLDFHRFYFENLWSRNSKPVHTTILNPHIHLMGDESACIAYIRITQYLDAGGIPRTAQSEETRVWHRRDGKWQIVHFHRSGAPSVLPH

Compound | inhibition [1] | inhibition [2] | inhibition [3] | inhibition [4] | inhibition [5] | inhibition [6] | inhibition [7] | inhibition [8] | inhibition [9] | inhibition [10] | inhibition [11] | inhibition [12] | inhibition [13] | inhibition [14] | inhibition [15] | inhibition [16] | inhibition [17] | inhibition [18] | inhibition [19] | inhibition [20]
N#Cc1c(NC(=O)c2ccc(F)cc2)sc2c1CCCC2 | -0.01% | 0.08% | 0.72% | -0.9% | 2.49% | 0.15% | 0.56% | -0.21% | 0.73% | 0.39% | 0.36% | 0% | 5.74% | 0.34% | -0.56% | 0.8% | 0.7% | 1.17% | 0.93% | -0.62%
c1ccc(-c2nc3n(c2-c2ccc4c(c2)OCO4)CCC3)nc1 | 0.36% | 1.63% | 0.93% | 0.61% | -0.72% | 3.23% | 3.51% | -0.09% | 0.94% | 1.93% | 1.91% | 0.33% | 2.8% | 1.38% | 1.27% | 3.55% | 3.33% | 1.87% | 4.07% | 2.01%
c1ccc(COc2ccc(Nc3ncnc4ccc(-c5ccco5)cc34)cc2)cc1 | 0.02% | 0.67% | 0.25% | 1.19% | 0.04% | 0.21% | -0.59% | 1.08% | 4.69% | 2.45% | 0.73% | -0.98% | -0.08% | 2.44% | 0.12% | 1.07% | -0.28% | 0.18% | 1.8% | 0.1%
COc1ccc(-c2nn3ncccc3c2-c2ccnc(Nc3ccc4c(c3)OCCO4)n2)cc1 | -2.04% | 0.97% | 0.2% | 1.75% | -0.47% | -2.62% | -1.19% | -1.05% | 0.02% | 2.51% | 2.06% | -1.54% | -0.74% | 0.19% | 0.03% | 30.9% | 37% | 0.34% | 2.66% | 3%
COc1cccc(-c2c[nH]c3c(N/N=C/c4ccncc4)ncnc23)c1 | 6.66% | 3.84% | 15.2% | 1.55% | 4.18% | 7.71% | 11.3% | 5.73% | 6.91% | 9.18% | 11.2% | 1.17% | 8.13% | 2.94% | 3.56% | 9.72% | 11.1% | 2.74% | 8.15% | 6.06%
O=C(O[C@H]1CN[C@H](C#Cc2cc3ncnc(Nc4ccc(Cc5ccccc5)cc4)c3s2)C1)N1CCOCC1 | -1.9% | 1.04% | -0.85% | -0.04% | -2.21% | 1.79% | 0.1% | 0.28% | 0.95% | 4.84% | 2.13% | -0.4% | 2.31% | 0.76% | -0.1% | 3.66% | 3.19% | 1.63% | 2.56% | 2.46%
Cc1cccc2c1NC(=O)/C2=N\Nc1ccc(S(N)(=O)=O)cc1 | 3.33% | 3.36% | 3.56% | 0.62% | 1.1% | 0.95% | 5.04% | 1.68% | 2.64% | 3.69% | 4.75% | 0.74% | 2.14% | 1.37% | 1.1% | 2.44% | 2.04% | 1.81% | 3.2% | 2.64%
O=S(=O)(CCNCc1ccc(-c2ccc3ncnc(Nc4ccc(OCc5cccc(F)c5)c(Cl)c4)c3c2)o1)c1ccccc1 | 2.35% | 3.72% | 4.42% | -0.6% | 0.28% | 7.26% | 10.1% | 2.55% | 3.38% | 8.91% | 6.96% | 1.44% | 2.85% | 2.31% | 2.57% | 7.71% | 7.76% | 3.69% | 5.01% | 3.94%
CC(=O)Nc1cccc(C#Cc2cncnc2Nc2ccc(OCc3cccc(F)c3)c(Cl)c2)c1 | 4.52% | 4.28% | 3.37% | 1.57% | 3.24% | -1.89% | -3.6% | -2.67% | -1.77% | -6.34% | -5.4% | 2.03% | -0.73% | -2.08% | -2.08% | -4.18% | -2.89% | 1.42% | 0.83% | 3.81%
COc1cc2c(cc1Nc1nc(Nc3ccsc3C(N)=O)c3cc[nH]c3n1)N(C(=O)CN(C)C)CCC2(C)C | 10.5% | 7.45% | 25.7% | 3.29% | 19.9% | -0.75% | -2.52% | 0.76% | 21.1% | -1.5% | 5.25% | 1.46% | 5.94% | -0.48% | -0.86% | -0.72% | -0.02% | 6.98% | 11.9% | 5.88%
Cc1ccc2c(-c3ccnc(Nc4ccccc4)n3)c(-c3ccc(F)cc3)nn2n1 | 4.16% | 3.9% | 4.15% | -0.02% | 1.87% | 2.71% | 4.19% | 2.15% | 2.4% | 3.42% | 5.85% | 1.21% | 1.97% | 1.27% | 1.49% | 32.5% | 36% | 2.17% | 2.96% | 3.81%
CNC(=O)c1cccc(C#Cc2cncnc2Nc2ccc(OCc3cccc(F)c3)c(Cl)c2)c1 | 1.97% | 0.91% | 1.19% | -0.97% | -3.36% | -1.85% | -0.79% | 0.62% | 2.35% | -1.4% | -1.89% | -9.58% | -6.14% | 1.01% | 0.58% | 1.88% | 1.66% | -0.72% | 1.6% | 1.07%
